For 39 molecules, activity change, negative = inhibition and Potency results are on record in PubChem BioAssay AID2158 (National Center for Advancing Translational Sciences (NCATS), 2009).

Records with an inconclusive call do not appear. Values without a mark were called inactive. The source made the active and inactive calls. Calls come from the whole dose curve; as a rule, active = well fitted inhibition curve with a large enough effect; inconclusive = small, poorly fitted or top-dose-only effect; inactive = no such curve, though single readings can be large or run the other way.
Potency is the fitted concentration of half-maximal effect.

Cruzipain (Trypanosoma cruzi), sequence (P25779 123-467 limits assumed): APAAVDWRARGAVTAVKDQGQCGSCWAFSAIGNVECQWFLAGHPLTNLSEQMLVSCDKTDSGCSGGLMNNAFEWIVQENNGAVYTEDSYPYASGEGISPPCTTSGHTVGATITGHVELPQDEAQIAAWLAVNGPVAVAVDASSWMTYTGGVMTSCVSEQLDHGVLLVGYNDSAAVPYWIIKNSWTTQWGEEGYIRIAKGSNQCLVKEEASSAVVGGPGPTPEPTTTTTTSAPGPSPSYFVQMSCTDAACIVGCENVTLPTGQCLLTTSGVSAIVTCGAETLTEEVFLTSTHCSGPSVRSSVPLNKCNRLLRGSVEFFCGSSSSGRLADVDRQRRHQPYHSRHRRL

The assay deals with Cruzipain (Trypanosoma cruzi) (UniProt P25779). In words: Confirmation qHTS Assay for Inhibitors of Cruzain.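 For activity change, negative = inhibition: plate controls were uninhibited enzyme control for no effect and buffer wells lacking enzyme for full effect.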 Note: nearly all actives have a fitted effect of over 40% in size. To be noted: purified cruzain, Z-FR-AMC fluorescence, 0.01% Triton. The gist of the method:
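Reaction progress from the 60 s rise in AMC fluorescence (ex 360, em 450 nm) after adding 2 uM Z-FR-AMC. Before this, 1.5 nM cruzain sat 15 min at room temperature with compound in pH 5.5 acetate buffer with 5 mM DTT and 0.01% Triton X-100.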
In the case of `Nc1ccc2c(c1)C(=O)C(=O)c1ccccc1-2`, the activity change, negative = inhibition is -54.3%.

For the molecule `CCC(c1nnnn1Cc1ccccc1)N(Cc1ccccc1)Cc1cc2cc(C)ccc2[nH]c1=O` (centres undefined), the activity change, negative = inhibition was -9.93%. Take `N#CN1CCC(NC(=O)c2cccc(C(F)(F)F)c2)CC1`: the activity change, negative = inhibition is -5.22%. Turning to `CC(C)(C)c1ccc(S(=O)(=O)c2cnc(SCC(=O)Nc3ccc(F)c(Cl)c3)[nH]c2=O)cc1`, the Potency is 3.98 µM (active). On to `N#Cc1nc(Nc2ccc(-c3ccccc3)cc2)nc(NC2CCCC2)n1`, for which the Potency is 3.98 µM (active). On to `COc1ccc(C)cc1NC(=O)C(OC(=O)CNC(=O)c1ccccc1)c1ccccc1` (centres undefined), for which the Potency was 8.91 µM (active). As for `O=C(NCCCc1nc2ccccc2n1CCCOc1ccccc1)C1CCCCC1`, the activity change, negative = inhibition was -12.3%. Regarding `CCn1nc(-c2ccc(C)cc2)nc2c(=O)n(C)c(=O)nc1-2`, the Potency was 2.82 µM (active). Regarding `c1ccc2cc3c(NCCN4CCOCC4)ccnc3cc2c1`, the activity change, negative = inhibition was -21.6%.

As to `O=C(NCCc1nc2ccccc2n1CCCOc1ccccc1Cl)C1CCCCC1`, the Potency was 1.58 µM (active). Take `CCCN(CCC)c1nc(C#N)nc(N(CCC)CCC)n1`: the Potency is 3.55 µM (active).

`CCN(CC)c1nc(C#N)nc(OC)n1`: the Potency is 7.08 µM (active).

Take `CC(C)(C)OC(=O)NCc1nnc(-c2nc3ccccc3[nH]2)o1`: the activity change, negative = inhibition is -4.26%. Take `O=C(NCc1nnc(C(=O)Nc2ccc(C(F)(F)F)cc2Cl)o1)c1ccccc1`: the activity change, negative = inhibition is -7.13%. Turning to `CNC(=O)c1ccc2nc(-c3ccccc3)c(-c3ccccc3)nc2c1`, the activity change, negative = inhibition is -11.4%. As to `O=C(NCCc1nc2ccccc2n1CCCOc1ccc2ccccc2c1)C1CCCCC1`, the Potency is 1.12 µM (active).

For `N#Cc1nc(Nc2cccc([N+](=O)[O-])c2)nc(NC2CCCC2)n1`, the Potency was 0.0631 µM (active). Consider `S=C(NC1CCCCC1)N(CCc1nc2ccccc2[nH]1)C1CCCC1`, for which the Potency was 0.631 µM (active). With `CCc1ccc(C(=O)COC(=O)CNC(=O)COc2ccccc2)cc1`, the activity change, negative = inhibition is 35.9%. Same read-out and setting: the same measure for `CCCNC(=O)Cn1c(SCc2ccccc2C)nc2ccncc21`: -2.3%.

Take `N#Cc1nc(Nc2cccc(-c3ccccc3)c2)nc(NC2CCCC2)n1`: the Potency was 2.24 µM (active).

Take `COc1cc(NC(=O)C(OC(=O)CNC(=O)c2ccccc2)c2ccccc2)cc(C(F)(F)F)c1` (centres undefined): the Potency was 31.6 µM (active).

As for `Cc1ccc(C(=O)NCCn2c(N)c(C#N)c3nc4ccccc4nc32)cc1`, the activity change, negative = inhibition was -28.5%.

With `COCC(C)NC(=O)Cn1c(SCc2ccccc2)nc2ccccc21` (centres undefined), the activity change, negative = inhibition was -6.96%.

In the case of `CC(C)(C)OC(=O)NCC(=O)NNC(=O)c1nc2ccccc2[nH]1`, the activity change, negative = inhibition is 2.49%. In the case of `COc1ccccc1-c1nn2c(-c3cc(C)[nH]n3)nnc2s1`, the activity change, negative = inhibition is -12.2%. On to `CC(C)(C)OC(=O)NCc1nnc(-c2cc3ccccc3[nH]2)s1`, for which the activity change, negative = inhibition was -12.9%. For `COc1ccc(OC)c(C(=O)COC(=O)CNC(=O)C2CCCCC2)c1`, the Potency was 7.08 µM (active). In the case of `CCCN(CCC)c1nc(N)nc(C#N)n1`, the Potency is 2.51 µM (active).

As to `CCN(c1ccccc1)c1nc(N)nc(C#N)n1`, the Potency is 14.1 µM (active). Turning to `CC(C)(C)OC(=O)Cc1nnc(CNC(=O)c2ccccc2)s1`, the activity change, negative = inhibition was -0.719%. For the molecule `Cc1ccc(C)c(-c2csc(-c3c(N)c(C(=O)c4ccc5c(c4)OCO5)n4ccccc34)n2)c1`, the activity change, negative = inhibition is -1.82%. The same measure, in the same setting: in the case of `CCOc1ccc(NC(=O)c2ccc(CNc3c(NC4CCCCC4)c(=O)c3=O)cc2)cc1` it was 1.77%. In the case of `COc1ccccc1OCCCn1c(CCNC(=O)C2CCCCC2)nc2ccccc21`, the Potency was 0.708 µM (active). On to `Cn1c(C(=O)NCCN2CCCCCC2)cc2c(=O)n(C)c3ccccc3c21`, for which the Potency is 25.1 µM (active).

Take `O=C(CNC(=O)C1CCCCC1)OCC(=O)c1cccc(Cl)c1`: the Potency is 2.82 µM (active).

For the molecule `Cc1ccc(C(=O)NC2CCN(C#N)CC2)cc1`, the activity change, negative = inhibition was -5.84%. Turning to `O=C(NCCCO)c1ccc2nc(-c3ccco3)c(-c3ccco3)nc2c1`, the Potency is 12.6 µM (active). As to `N#Cc1nc(NCCCCO)nc(Nc2ccccc2)n1`, the Potency was 0.891 µM (active).
